Among the data in PubChem BioAssay (NCI) are growth values, retold here.

SMILES strings stand for the structures. Compounds without any hit were thinned out: in the full panel of roughly 83,000, 20% have a hit.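 In brief: 96-well plates, 48 h treatment, single concentration, percent growth endpoint.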 A number with no mark means an inactive call. The source made the active and inactive calls. How the source made its calls: active means growth percent below 10; inactive means the rest.

This experiment relates to MDA-MB-435 melanoma. In words: NCI-60 one-dose screen, 48 h (100 = growth as untreated, 0 = no growth, -100 = all killed). The note with it: 10 µM unless noted.
Consider `N#Cc1nc(-c2ccccc2)oc1S(=O)(=O)N1CCCCC1`, for which the growth is 68%.

Turning to `COc1ccc(-c2nn3c(-c4ccccc4F)nnc3s2)cc1`, the growth was -4.46% (active).

As for `COc1cc(OC)c(C2C(Cl)C(=O)N2Nc2ncnc3ccccc23)cc1OC` (stereo not drawn), the growth was 96.2%.

Consider `O=C(CSc1nc2sc3c(c2c(=O)n1-c1ccc(Cl)cc1)CCCC3)N/N=C/c1ccc(F)cc1`, for which the growth is 86.9%.

Turning to `Nc1ncc(-c2ccc3ncnc(N4CCc5cc(F)c(Cl)cc54)c3c2)cc1CO`, the growth was -34.4% (active).

As to `CN(C)CCCOc1c2ccc(Cl)cc2nc2c1oc1ccc(Cl)cc12`, the growth is -10.2% (active).

Take `NS(=O)(=O)c1ccc(Nc2nc(SCC(=O)c3ccc(Cl)cc3)nc3ccccc23)cc1`: the growth is 97.5%.

As to `N#Cc1nc(-c2ccccc2)oc1N1CC[C@@H](CO)C1`, the growth was 99%.

For `CC(C)(C)Nc1nc2c(OCCc3ccccc3)cccn2c1-c1ccc(O)cc1`, the growth was 72.5%.

With `N#Cc1c(-c2ccc(Cl)cc2)nc(SCc2ccc(F)cc2)nc1N1CCNCC1`, the growth was 69.3%.

On to `Fc1ccc(-c2cc3nc(C(Cl)Cl)nc(-c4ccccc4)n3n2)cc1`, for which the growth was 6.42% (active).

For the molecule `COc1cc(/C=C/C(=O)c2ccccc2)ccc1Oc1nc(NCCO)nc(N2CCOCC2)n1`, the growth was 93.1%.

On to `O=C(N/N=C/c1ccc[nH]1)c1[nH]c2ccc(Br)cc2c1-c1ccccc1`, for which the growth was 2.21% (active).

Take `CN(C)c1ccc(/C=C2\Cc3c(F)ccc(Br)c3C2=O)cc1`: the growth was 92.7%.

With `CC(C)(C)Nc1nc2c(OCCc3ccccc3)cccn2c1-c1cccc(F)c1`, the growth was 2.41% (active).

Take `OC1CCN(CCCOc2c3ccc(Cl)cc3nc3c2oc2ccc(Cl)cc23)CC1`: the growth was -70.4% (active).

As to `Fc1ccc(-c2cc3nc(C(Cl)Cl)nc(-c4ccc(Cl)cc4)n3n2)cc1`, the growth is 25.8%.

On to `COC(=O)C(Cc1ccccc1)NS(=O)(=O)/N=C1\NC(=O)NC1=C(Cl)Cl` (stereo not drawn), for which the growth was 105%.

Regarding `Nc1cc(-c2c[nH]c3ccccc23)nc2cc(-c3c[nH]c4ccccc34)nn12`, the growth was 70.9%.

For the molecule `O=C(N/N=C/c1ccco1)c1[nH]c2ccc(Br)cc2c1-c1ccccc1`, the growth is 0.898% (active).

Regarding `OC1CCN(CCCOc2c3ccccc3nc3c2oc2ccc(Cl)cc23)CC1`, the growth is -40.6% (active).

`CN(C)CCCOc1c2ccc(Cl)cc2nc2c1oc1ccccc12`: the growth is -51.9% (active).

As for `Cc1[nH]nc2ncc(C#Cc3cncc(C(=O)Nc4ccc(CN5CCN(C)CC5)c(C(F)(F)F)c4)c3)cc12`, the growth was 13.1%.

`Cc1sc2c(c1C)c(=O)nc1c(-c3nc(-c4ccc(F)cc4)no3)n[nH]n12`: the growth was 105%.

Regarding `C#Cc1nc(C2=C(C)C(O)/C(=N/O)C2)cs1` (stereo not drawn), the growth was 95.6%.

With `Cc1ccc(C(=O)Nc2cccc(C(F)(F)F)c2)cc1Nc1nc(-c2cnccn2)nc2c1cnn2C`, the growth was 35.9%.

With `CN1CCc2c(sc3ncnc(N/N=C/c4ccc(Cl)c(Cl)c4)c23)C1`, the growth is 11.6%.

Turning to `CC(=O)Nc1cc(F)cc(-c2ccc3[nH]cc(-c4ccccc4)c3n2)c1`, the growth was 9.43% (active).

As for `CS(=O)(=O)c1ccc(-n2cc(/C=C/C(=O)c3ccc(NC(=O)CO[N+](=O)[O-])cc3)c(-c3ccc(Cl)cc3)n2)cc1`, the growth was 104%.

Take `CC(C)(C)Nc1nc2c(OCCc3ccccc3)cccn2c1-c1ccc(Cl)cc1`: the growth was 19.2%.

For the molecule `N#Cc1nc(-c2ccccc2)oc1S(=O)(=O)N1CCN(CCc2ccccn2)CC1`, the growth was 22.9%.

For `C#Cc1nc(C2=C(C)C(OC(=O)CCC(=O)O)CC2)cs1` (stereo not drawn), the growth was 106%.

Take `O=C(NNc1nc2cc(F)ccc2n2c(CN3CC4(COC4)C3)ccc12)c1cnccn1`: the growth is 35.2%.

Regarding `Cc1cccc(/C=C/c2nn3c(-c4ccco4)nnc3s2)c1`, the growth is 95.8%.

In the case of `CCN1C(=S)N(CC)C2C1N=C(SC)N2/N=C/C=C/c1ccccc1[N+](=O)[O-]` (stereo not drawn), the growth is 94.4%.

Turning to `Nc1cc(-c2c[nH]c3ccc(F)cc23)nc2cc(-c3c[nH]c4ccc(F)cc34)nn12`, the growth is 64.2%.

Consider `Clc1ccc(Cc2nnc3sc(-c4cccnc4)nn23)cc1`, for which the growth is 101%.

In the case of `NS(=O)(=O)c1cccc(Nc2nc(SCC(=O)c3ccc(Br)cc3)nc3ccccc23)c1`, the growth is 75.3%.
